From PubChem BioAssay (NCI) come the findings set out here.

Several values for one entry are separate records, joined by “and”; a condition that tells them apart may be missing. Equal values may be shown once. About 83,000 compounds went through this panel and 20% of them were active in at least one assay; those are over-represented in the sample as a whole.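 How to read the values: 0–100, growth inhibition (40 = 60% inhibited); 0, no net growth; -100 to 0, cell death (-40 = 40% of starting cells died; -100 = all dead).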 Activity calls are given as the source filed them. The calls were made as follows: active = growth percent below 10; inactive = the rest.

This assay deals with CCRF-CEM leukemia. In words: NCI-60 one-dose screen, 48 h (100 = growth as untreated, 0 = no growth, -100 = all killed). The following applies: 10 µM unless noted.
`O=C(O)C1(C(=O)O)CCC1.[NH2-].[NH2-].[Pt+2]`: the growth is 90.8% (inactive). In the case of `CC1(C)[C@@H](OC(=O)CCC(=O)O)CC[C@]2(C)[C@H]3C(=O)C=C4[C@@H]5C[C@@](C)(C(=O)O)CC[C@]5(C)CC[C@@]4(C)[C@]3(C)CC[C@@H]12`, the growth is 92.6% (inactive) and -37.2% (active). On to `CCNC(=O)Nc1ccc(-c2nc3c(c(N4CCOC[C@@H]4C)n2)CCN(C2COC2)C3)cc1`, for which the growth was 52.8% (inactive) and 12.2% (inactive). For `O=C1C2=C(C(=O)c3ccccc31)C(O)(S(=O)(=O)O)C(O)(S(=O)(=O)O)C1N=CC=CC21` (stereo unspecified), the growth was 25.1% (inactive) and 41.9% (inactive). To `COc1ccc2c(=O)cc(-c3ccccc3)[nH]c2c1` belongs 14% (inactive) and 12.2% (inactive); to `COc1cc(Nc2nc3ccccc3nc2NS(=O)(=O)c2ccc(NC(=O)c3ccc(C)c(OC)c3)cc2)cc(OC)c1`, 20% (inactive); to `COc1cc(-c2nccc3cc4c(cc23)OCO4)cc(OC)c1OC`, 34.2% (inactive) and 34.4% (inactive). To `CCN(CC)CCC(CNc1ccnc2cc(Cl)ccc12)c1ccc(OC)cc1` (stereo unspecified) belongs 63.4% (inactive) and 45.8% (inactive); to `CC(=O)Nc1ccc(O)cc1`, 88.7% (inactive) and 108% (inactive); to `c1ccc2c(CC3=NCCN3)cccc2c1`, 99.8% (inactive).

With `Cc1nn(-c2ccc(Cl)cc2)c2ncnc(N/N=C/c3ccccc3O)c12`, the growth was 6.41% (active) and -2.4% (active). For the compound `CCN(CC)C(=S)SSC(=S)N(CC)CC`, the growth is 16.9% (inactive) and 102% (inactive). In the case of `Nc1nc(SC/C=C/CCl)c2[nH]cnc2n1`, the growth was 96.6% (inactive).

`CC1CCCC(=O)O1` (stereo unspecified): the growth is 111% (inactive). The figure for `c1ccc(NCc2ccc3c(c2)OCO3)cc1` is 101% (inactive) and 92.3% (inactive); for `CN(Cc1ccccc1)Cc1ccccc1` it is 115% (inactive). To `O=[N+]([O-])c1ccc(N/N=C\c2cc(Br)ccc2O)nc1` belongs 17.5% (inactive) and -4.06% (active); to `O=C(Nc1ccc(Br)cc1)c1cc(Br)ccc1O`, 23.4% (inactive) and 3.66% (active); to `CN(C)c1ccc(C(=C2C=CC(=[N+](C)C)C=C2)c2ccccc2Cl)cc1`, -35.3% (active) and 5.73% (active).

Turning to `O=C(Cc1cccc2ccccc12)N/N=C/c1ccc2c(c1)CCC2`, the growth was 65.2% (inactive). To `O=C(O)C1C2C=CC(C2)C1C(=O)O` (stereo unspecified) belongs 95.4% (inactive) and 25.3% (inactive) and 99.6% (inactive); to `COc1cc(C(=O)c2ccc3c(c2)OCO3)cc(OC)c1OC`, 19.5% (inactive); to `O=C(CCc1ccc(O)cc1)N/N=C/c1cc(Br)ccc1O`, 13.3% (inactive). In the case of `CC(=O)Oc1cc(C(=O)O)cc(OC(C)=O)c1OC(C)=O`, the growth was 101% (inactive) and 104% (inactive). To `Cn1c(=O)c2[nH]c(CCCCCCCCc3nc4ccccc4[nH]3)nc2n(C)c1=O` belongs 69.6% (inactive) and 66.4% (inactive); to `O=C1c2ccccc2C(=O)N1/N=C/c1ccc2c(c1)OCO2`, 93.1% (inactive); to `S=C1SCN(Cc2ccccc2)CN1Cc1ccccc1`, 40.4% (inactive). Consider `Cc1ccc(-c2noc(CC(=O)c3ccc([N+](=O)[O-])cc3)n2)cc1`, for which the growth is 96.7% (inactive). To `Oc1ccc(/C=C/c2ccccc2)cc1` belongs 33.5% (inactive) and 33.3% (inactive); to `CC(=O)C(/C=N/C(N)=O)=C(/C)O`, 97.4% (inactive). On to `COC(=O)c1nc(N)nc(C(=O)OC)c1C(=O)c1ccc(OC)cc1`, for which the growth was 104% (inactive) and 39.7% (inactive). As to `Cc1cc(O)c2c(c1)C(=O)c1cc(O)cc(O)c1C2=O`, the growth is 82.5% (inactive) and 80% (inactive). For `C#CCN(C)Cc1ccccc1`, the growth is 95.2% (inactive) and 131% (inactive). The figure for `CCN(CC)CCCC(C)Nc1ccnc2cc(Oc3ccccc3)ccc12` (stereo unspecified) is 65.5% (inactive) and 56% (inactive).

`COc1ccccc1NC(=O)OCC#CCOC(=O)Nc1ccccc1OC`: the growth was 83.1% (inactive) and 91.5% (inactive). The figure for `Cc1cc(O)c(C(C)C)cc1S(=O)(=O)O` (tested in a mixture with another compound) is 94.5% (inactive) and 16.4% (inactive).
